Values joined by “and” are separate entries in the source; they are usually repeats but may differ in a detail not shown here. Identical values can stand only once. Inconclusive results are not listed. Active and inactive are the calls of the source. Calls follow the shape of the dose curve; as a rule, active = well fitted activation curve with a large enough effect in the signal ratio, with a control signal flat (not every such curve was filed as active); inconclusive = small, poorly fitted or top-dose-only effect, or effect the other way, or a change in a side signal; inactive = flat fitted curve, though single readings scatter; the % refers to the signal ratio.

The text below walks through data of PubChem BioAssay (NCATS).

The nature of this experiment: qHTS Assay for Identification of Small Molecule Agonists for Hypoxia Response Element Signaling Pathway (AID 914). Also: % of control where 0% means no effect. Particulars: ME-180 (cervical carcinoma) HRE-bla reporter, beta-lactamase ratio, CoCl2, 17 h; hits give high values. An excerpt: NIH Molecular Libraries Screening Centers Network [MLSCN]
NIH Chemical Genomics Center [NCGC]
Hypoxia-inducible factor-1 (HIF-1) is the major hypoxia-regulated transcription factor that controls cellular responses to low oxygen concentration. HIF-1 is composed of two subunits: hypoxia responsive HIF-1 alpha and constitutively expressed HIF-1 beta, which is also known as aryl hydrocarbon receptor nuclear translocator. During hypoxic conditions, HIF-1 alpha heterodimerizes with HIF-1 beta and translocates into the nucleus where the HIF-1 complex binds to the hypoxia-response element (HRE) and activates expression of target genes such as VEGF (vascular endothelial growth factor). HIF-1 alpha protein levels are elevated in many solid tumors, including those of the cervix and brain. Within tumors, cells that are the greatest distance from blood vessels and therefore the most hypoxic express the highest levels of HIF-1 alpha. Therapeutic blockade of the HIF-1 signaling pathway in cancer cells therefore provides an attractive strategy for development of anticancer drugs.
Using a beta-lactamase reporter-gene under control of the hypoxia response element, a cell-based assay [CellSensor(TM) HRE-bla ME-180 developed by Invitrogen Corp.] was used to measure hypoxia-induced signaling. Library compounds were measured for their ability to positively modulate the action of EC50 CoCl2 on reporter gene activity. Compounds were screened in a titration series in 1536-well format. Positive modulators were identified based on the AC50 values derived from the screening data.
NCGC Assay Protocol Summary:
2500 cells/5uL in Opti-MEM medium containing 0.5% dialyzed FBS, 0.1 mM NEAA, 1 mM sodium pyruvate and 10 mM HEPES was dispensed into 1536-well plates and cells were cultured at 37 degrees Celsius overnight. Next day 23 nL of compounds or DMSO were delivered to each well using a pin tool, and 1uL of EC50 level of CoCl2, or EC100 level of CoCl2, or assay medium was added. And then the plates were incubated at 37 degrees Celsius for 17 hours. 1 uL of CCF4-dye mixture was added to each well. After incubated at room temperature for 2.5 hours the plates were measured on an EnVision plate reader at Excitation 405nm, Emission1=460nm and Emission 2=530nm. The %Activity was determined from the ratio of 460nm/530nm.
For orientation: In qHTS, concentration-response curves come from the screen itself.
Take `C[C@@H]1O[C@H](OC2[C@@H](O)[C@H](O)C(O)[C@H](O)[C@H]2O)[C@@H](N)C[C@@H]1N=C(N)C(=O)O` (stereo partly specified): the activation was 3.06% (inactive).

As to `COc1cc2c(cc1OC)[C@@]13CCN4C=C5CCO[C@H]6CC(=O)N2[C@@H]1[C@@H]6[C@H]5C[C@H]43`, the activation was -4.7% (inactive).

`CC(C)[C@]1(O)[C@@H](OC(=O)c2ccc[nH]2)[C@]2(O)[C@@]3(C)C[C@@]4(O)O[C@@]5([C@H](O)[C@@H](C)CC[C@]35O)[C@]2(O)[C@]41C`: the activation was 12.8% (inactive).

Take `C[C@H](CC(C#N)(c1ccccc1)c1ccccc1)N1CCCCC1`: the activation was 4.33% (inactive).

As for `CN(C)CS/C(N)=N/[C@H](O)C(Cl)(Cl)Cl`, the activation is 7.72% (inactive).

In the case of `CC(=O)OC1=CC2=CC[C@H]3[C@H]4CCC(=O)[C@@]4(C)CC(=O)[C@]3(S)[C@]2(C)CC1`, the activation is -4.78% (inactive).

As to `C[C@]12CC[C@@H]3[C@H](CCC4=CC(=O)CC[C@]43C)[C@]1(O)CC[C@@]2(O)C(=O)CO`, the activation was 7.15% (inactive).

Consider `COc1cc(C[C@H](C)N)c(OC)cc1I`, for which the activation was 2.02% (inactive) and -7.45% (inactive).

Consider `CC(=O)O[C@H]1CC[C@@]2(C)[C@@H](CC[C@H]3[C@H]2CC(=O)[C@]2(C)[C@@H]3C[C@@H](N3CC3)[C@H]2C(C)=O)C1`, for which the activation was 5.69% (inactive).

For the compound `NC(=O)CN1C[C@@H](O)CC1=O`, the activation is 9.85% (inactive).

Regarding `NCCP(=O)(O)O`, the activation was 0.635% (inactive).

Take `Cc1c([C@@H](C)[C@H]2NC[C@H](C)C[C@@H]2O)ccc2c1C[C@@H]1[C@H]2CC=C2C[C@@H](O)CC[C@@]21C`: the activation was 4.43% (inactive).

On to `Cc1nc2ccccc2cc1C[N+]12CN3CN(CN(C3)C1)C2`, for which the activation was 9.32% (inactive).

Take `CC(C)CNCCc1ccccn1`: the activation is 5.07% (inactive).

`O=[N+]([O-])c1cc(-c2ccc([As](=O)(O)O)cc2)ccc1[As](=O)(O)O`: the activation is 1.51% (inactive).

Consider `Oc1ccc(CCNCc2cc3c(cc2Br)OCO3)cc1`, for which the activation is -17.8% (inactive).

With `N[C@H](Cn1ccc(=O)[nH]c1=O)C(=O)O`, the activation was 10.5% (inactive).

For the compound `Nc1nnnn1CCO`, the activation is 12.2% (inactive).

Turning to `O=C(O)[C@H]1C2c3ccccc3C(c3ccccc32)[C@@H]1C(=O)NCC1CC1`, the activation was -0.158% (inactive).

As for `O=C(O)C(=O)Cc1ccc2c(c1)OCO2`, the activation was -7.84% (inactive).

With `O=[As](O)(O)c1ccc(N=Nc2ccc(O)cc2)cc1`, the activation was 5.33% (inactive).
